# From article PMC12431657, “Discovery and mechanistic insights of dibenzoylmethane as a broad spectrum inhibitor of coronavirus” (PLOS Pathogens, 2025)
# Structures can show the parent of a compound that is named as a salt. Where two headings read alike, the source gives them in different places. Screen size: about 3,300 compounds; about 95 (3%) showed an effect of 50% or more. This excerpt belongs to a sample that is enriched for strong results.
# Tested on: HCoV-229E
# Parameters: species or system Huh-7; HTS, protection from HCoV-229E induced cell death, luminescent cell viability (CellCounting-Lite 2.0), inhibition rate
# Conditions: 24 h post infection, 1 h compound pre-incubation, 10 µM, inhibitor
compound,measurement,setting,value
O=c1cc(-c2ccc(O)c(O)c2)oc2cc(O[C@@H]3O[C@H](CO)[C@@H](O)[C@H](O)[C@H]3O)c(O)c(O)c12 [6-Hydroxyluteolin 7-glucoside],229E Inhibition rate,,5.1%
O=c1cc(-c2ccc(O)cc2)oc2cc(O)c([C@@H]3O[C@H](CO)[C@@H](O)[C@H](O)[C@H]3O[C@@H]3OC[C@H](O)[C@H](O)[C@H]3O)c(O)c12 [Isovitexin 2''-O-arabinoside],229E Inhibition rate,,22.1%
COc1cc2oc(-c3ccc(O)cc3)cc(=O)c2c(O)c1[C@@H]1O[C@H](CO)[C@@H](O)[C@H](O)[C@H]1O[C@@H]1O[C@H](CO)[C@@H](O)[C@H](O)[C@H]1O [Spinosin],229E Inhibition rate,,16.9%
O=c1cc(-c2ccc(O)c(O)c2)oc2c([C@@H]3O[C@H](CO)[C@@H](O)[C@H](O)[C@H]3O)c(O)cc(O)c12 [Orientin],229E Inhibition rate,,55%
O=c1cc(-c2ccc(O)cc2)oc2cc(O)c([C@@H]3O[C@H](CO)[C@@H](O)[C@H](O)[C@H]3O)c(O)c12 [Isovitexin],229E Inhibition rate,,21%
O=c1cc(-c2ccc(O)c(O)c2)oc2cc(O)c([C@@H]3O[C@H](CO)[C@@H](O)[C@H](O)[C@H]3O)c(O)c12 [Isoorientin],229E Inhibition rate,,51.3%
"O=c1cc(-c2ccc(O)c(O)c2)oc2c([C@@H]3O[C@H](CO)[C@@H](O)[C@H](O)[C@H]3O[C@H]3O[C@@H](CO)[C@@H](O)[C@@H](O)[C@@H]3O)c(O)cc(O)c12 [2""-O-beta-L-galactopyranosylorientin]",229E Inhibition rate,,6.8%
O=c1cc(-c2ccc(O)cc2)oc2cc(O)c([C@@H]3O[C@H](CO)[C@@H](O)[C@H](O)[C@H]3O[C@@H]3O[C@H](CO)[C@@H](O)[C@H](O)[C@H]3O)c(O)c12 [Meloside A],229E Inhibition rate,,56.2%
O=c1cc(-c2ccc(O)cc2)oc2c([C@@H]3O[C@H](CO)[C@@H](O[C@@H]4O[C@H](CO)[C@@H](O)[C@H](O)[C@H]4O)[C@H](O)[C@H]3O)c(O)cc(O)c12 [4”-O-Glucosylvitexin],229E Inhibition rate,,19%
O=C(O)[C@H](O)[C@@H](O)C(=O)O [L-Tartaric acid],229E Inhibition rate,"229E Inhibition rate, 24 h",17.2%
CCOC(=O)CC(C)O (centres unmarked) [Ethyl 3-hydroxybutyrate],229E Inhibition rate,,11.8%
CN1c2ccccc2C(=O)N2CCc3c([nH]c4ccccc34)C21 (racemic) [(±)-Evodiamine],229E Inhibition rate,,18.7%
CCCCC/C=C/C=C/C(=O)NCC(C)C [Pellitorine],229E Inhibition rate,,14.2%
O=C(O)c1ccc(C(=O)O)cc1 [Terephthalic acid],229E Inhibition rate,,10.1%
O=C(O)c1ccccc1 [Benzoic acid],229E Inhibition rate,,11.6%
O=C(O)c1ccncc1 [Isonicotinic acid],229E Inhibition rate,,55%
"O=C(O)c1c(O)cccc1O [2,6-Dihydroxybenzoic acid]",229E Inhibition rate,,10.3%
C=C(CO)C(=O)O[C@H]1CC(=C)[C@@H]2C[C@H](O)C(=C)[C@@H]2[C@H]2OC(=O)C(=C)[C@@H]21 [Cynaropicrin],229E Inhibition rate,,8.5%
Cc1ccccc1C(=O)NCC(=O)O [2-(2-Methylbenzamido)acetic acid],229E Inhibition rate,,54.8%
O=C(O)CNC(=O)c1ccccc1 [Hippuric acid],229E Inhibition rate,,8.9%
Cc1ccccc1C(=O)O [o-Toluic acid],229E Inhibition rate,,0%
CCOC(=O)/C=C/c1ccc(O)cc1 [p-Coumaric Acid Ethyl Ester],229E Inhibition rate,,23%
O=C1Cc2ccccc2N1 [Oxindole],229E Inhibition rate,,15.9%
O=C1C=CC[C@@H]2[C@H]3CCCN4CCC[C@@H](CN12)[C@@H]34 [Sophocarpine (monohydrate)],229E Inhibition rate,"229E Inhibition rate, 24 h",23.9%
COc1ccc(C2COc3cc(O)ccc3C2)c(O)c1OC (centres unmarked) [Isomucronulatol],229E Inhibition rate,,9.8%
COc1ccc(C(=O)O)cc1 [p-Anisic acid],229E Inhibition rate,,5.8%
Oc1cc(O)c2c(c1)O[C@H](c1cc(O)c(O)c(O)c1)[C@H](O)C2 [(-)-Epigallocatechin],229E Inhibition rate,,10.4%
Oc1cc(O)c2c(c1)O[C@H](c1cc(O)c(O)c(O)c1)[C@@H](O)C2 [(+)-Gallocatechin],229E Inhibition rate,,54.1%
Oc1cc(O)c2c(c1)O[C@@H](c1cc(O)c(O)c(O)c1)[C@H](O)C2 [(-)-Gallocatechin],229E Inhibition rate,,16.1%
O=C(O)CC(O)(CC(=O)O)C(=O)O [Sodium citrate (dihydrate)],229E Inhibition rate,"229E Inhibition rate, 24 h",0%
CC(C)C1=Cc2ccc3c(c2C(=O)C1=O)CCCC3(C)C [Miltirone],229E Inhibition rate,,4.2%
O=C(O)Cc1cccc(O)c1 [3-Hydroxyphenylacetic acid],229E Inhibition rate,,11%
C=C1C[C@]2(O)O[C@@]3(CC2=C(C)C)[C@@H](C)CC[C@@H]13 [Isocurcumenol],229E Inhibition rate,,10.7%
CC1=C[C@]2(O)O[C@@]3(CC2=C(C)C)[C@@H](C)CC[C@@H]13 [Curcumenol],229E Inhibition rate,,64.3%
C=C1C[C@@]2(O)O[C@@]3(C[C@H]2C(C)C)[C@@H](C)CC[C@@H]13 [Curcumol],229E Inhibition rate,,11.7%
"O=C1CCCCC1=O [1,2-Cyclohexanedione]",229E Inhibition rate,,20.8%
C=C(C)C1CC=C(C)C(O)C1 (mixture of isomers) [Carveol],229E Inhibition rate,,14.5%
C[C@H]1CC[C@@H]2N(C1)C[C@H]1[C@@H]3C[C@H]4[C@@H](CC(=O)[C@H]5C[C@@H](O[C@@H]6O[C@H](CO)[C@@H](O)[C@H](O)[C@H]6O)CC[C@@]54C)[C@@H]3CC[C@@H]1[C@]2(C)O [Edpetiline],229E Inhibition rate,,11.7%
COC(=O)c1ccccc1O[C@@H]1O[C@H](CO[C@@H]2OC[C@@H](O)[C@H](O)[C@H]2O)[C@@H](O)[C@H](O)[C@H]1O [Gaultherin],229E Inhibition rate,,45.9%
COc1ccc(C(C)=O)c(O[C@@H]2O[C@H](CO[C@@H]3OC[C@H](O)[C@H](O)[C@H]3O)[C@@H](O)[C@H](O)[C@H]2O)c1 [Apiopaeonoside],229E Inhibition rate,,0%
O[C@@H]1[C@@H](O)[C@H](OC/C=C/c2ccccc2)O[C@H](CO[C@@H]2OC[C@H](O)[C@H](O)[C@H]2O)[C@H]1O [Rosavin],229E Inhibition rate,,56.6%
O=C1NCN(c2ccccc2)C12CCN(CCCOc1ccc(F)cc1)CC2 [Spiramide],229E Inhibition rate,,51.4%
O=C1c2cccc(O)c2C(=O)c2c(O)cccc21 [Danthron],229E Inhibition rate,,0%
O=C(O)c1cc(O)c2c(c1)C(=O)c1cccc(O)c1C2=O [Rhein],229E Inhibition rate,,55.2%
Cc1cc(O)c2c(c1)C(=O)c1cccc(O)c1C2=O [Chrysophanol],229E Inhibition rate,,29.5%
C=C1C=CC(C(C)C)CC1 (stereo not drawn) [β-Phellandrene],229E Inhibition rate,,51.8%
CC(C)=CC[C@]12Oc3cc(O)c([C@H]4C=C(C)C[C@H](c5ccc(O)cc5O)[C@H]4C(=O)c4ccc(O)cc4O)c(O)c3C(=O)[C@@]1(O)Oc1cc(O)ccc12 [Sanggenon C],229E Inhibition rate,,43.3%
COC(=O)[C@H]1[C@H]2C[C@H]3c4[nH]c5ccccc5c4CCN3C[C@H]2CC[C@@H]1O [Rauwolscine (hydrochloride)],229E Inhibition rate,,43.9%
COC(=O)[C@@H]1[C@H]2C[C@H]3c4[nH]c5ccccc5c4CCN3C[C@@H]2CC[C@@H]1O [Yohimbine],229E Inhibition rate,"229E Inhibition rate, 24 h",50.5%
COC(=O)C1=CO[C@@H](C)[C@H]2CN3CCc4c([nH]c5ccccc45)[C@@H]3C[C@H]12 [Ajmalicine],229E Inhibition rate,,55.3%
COC(=O)C1=CO[C@@H](C)[C@H]2CN3CC[C@]4(C(=O)Nc5ccccc54)[C@@H]3C[C@H]12 [Mitraphylline],229E Inhibition rate,,5.5%
COC(=O)[C@@H]1[C@H]2C[C@H]3c4[nH]c5ccccc5c4CCN3C[C@@H]2CC[C@@H]1O [Yohimbine (Hydrochloride)],229E Inhibition rate,"229E Inhibition rate, 24 h",36%
COC(=O)C1=CO[C@@H](C)[C@@H]2CN3CC[C@@]4(C(=O)Nc5ccccc54)[C@@H]3C[C@H]12 [Isopteropodine],229E Inhibition rate,,13.3%
Cn1cnc2c(ncn2[C@@H]2O[C@H](CO)[C@@H](O)[C@H]2O)c1=N [1-Methyladenosine],229E Inhibition rate,,12.1%
N[C@@H](Cc1c[nH]c2ccc(O)cc12)C(=O)O [5-Hydroxytryptophan],229E Inhibition rate,"229E Inhibition rate, 24 h",13.7%
C[N+]1(C)CCC[C@H]1C(=O)[O-] [Stachydrine hydrochloride],229E Inhibition rate,"229E Inhibition rate, 24 h",11.8%
C[C@H]1CC[C@]2(NC1)O[C@H]1C[C@H]3[C@@H]4CC[C@H]5C[C@@H](O)CC[C@]5(C)[C@H]4CC[C@]3(C)[C@H]1[C@@H]2C [Tomatidine (hydrochloride)],229E Inhibition rate,"229E Inhibition rate, 24 h",28.3%
C[C@H]1CC[C@]2(NC1)O[C@H]1C[C@H]3[C@@H]4CC[C@H]5C[C@@H](O)CC[C@]5(C)[C@H]4CC[C@]3(C)[C@H]1[C@@H]2C [Tomatidine],229E Inhibition rate,"229E Inhibition rate, 24 h",55.9%
C[C@@H]1CC[C@@]2(OC1)O[C@H]1C[C@H]3[C@@H]4CC[C@H]5C[C@@H](O)CC[C@]5(C)[C@H]4CC[C@]3(C)[C@H]1[C@@H]2C [Tigogenin],229E Inhibition rate,,11%
COc1cc(-c2oc3cc(O)cc(O)c3c(=O)c2O)ccc1O [Isorhamnetin],229E Inhibition rate,,7.4%
COc1cc2c(cc1O)CC[N+](C)(C)[C@@H]2Cc1ccc(O)cc1 [Lotusine (hydroxide)],229E Inhibition rate,,0%
COc1cc(/C=C/C(=O)OC[C@H]2O[C@H](O[C@]3(CO)O[C@H](CO)[C@@H](O)[C@@H]3OC(=O)/C=C/c3cc(OC)c(OC)c(OC)c3)[C@H](O)[C@@H](O)[C@@H]2O)cc(OC)c1O [Tenuifoliside C],229E Inhibition rate,,19.9%
CC(C)=CC(=O)C[C@H](C)c1ccc(C)cc1 [ar-Turmerone],229E Inhibition rate,,53%
CC(=O)c1ccc(C)cc1 [4'-Methylacetophenone],229E Inhibition rate,,8.7%
Cc1ccc(C(=O)O)cc1 [p-Toluic acid],229E Inhibition rate,,6.6%
